D3 ag – activates the human D3 dopamine receptor; P35462; D3R DiscoveRx beta-arrestin cells, luminescence, 90 min; max activation, %; 410,000 tested, 0.58% active; in the data active means max activation above about 30%; further: 0% is about no effect
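Cells at 1500/well, incubated overnight, then treated with pinned compounds (dopamine as control) for 90 min at 37 degrees C. DiscoveRx reagent added for 30 - 60 minutes at room temperature; luminescence read.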
TRPML1 blocker – human mucolipin-1 channel inhibition; activity change, negative = inhibition, % (test concentration not listed); TRPML1-inducible cells, Ca2+ dye fluorescence, FDSS; active compounds read low; inhibition of EC80 agonist-evoked calcium signal; 390,000 tested, 0.02% active; Q9GZU1; AID 624415; in the data active means activity change below about -50%; inconclusive means between about -30% and that limit;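 further: stimulus is agonist 54-4 at its EC80 concentration; on the % scale 0 is the no-effect control and ±100 the full control effect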
Target sequence (Q9GZU1 whole entry, looked up): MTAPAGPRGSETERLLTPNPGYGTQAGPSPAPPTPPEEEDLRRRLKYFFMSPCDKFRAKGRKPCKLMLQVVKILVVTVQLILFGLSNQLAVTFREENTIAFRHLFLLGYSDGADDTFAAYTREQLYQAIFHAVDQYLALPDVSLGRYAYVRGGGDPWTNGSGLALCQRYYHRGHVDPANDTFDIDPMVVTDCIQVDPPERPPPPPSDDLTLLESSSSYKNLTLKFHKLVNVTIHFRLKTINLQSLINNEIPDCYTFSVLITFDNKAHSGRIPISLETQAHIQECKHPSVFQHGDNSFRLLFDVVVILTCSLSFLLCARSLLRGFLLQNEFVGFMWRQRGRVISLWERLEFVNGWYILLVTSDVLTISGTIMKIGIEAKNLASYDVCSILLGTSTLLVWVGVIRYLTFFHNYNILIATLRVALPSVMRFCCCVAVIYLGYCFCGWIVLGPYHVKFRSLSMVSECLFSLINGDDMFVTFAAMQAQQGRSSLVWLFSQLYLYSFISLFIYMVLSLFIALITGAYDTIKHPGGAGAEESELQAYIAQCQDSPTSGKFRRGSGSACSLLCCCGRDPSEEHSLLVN
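TRPML1-DL cells, Tet-induced overnight (~16 h, 37 °C) at 1,500 cells/well, were loaded with Ca8 no-wash dye plus quencher for 45-90 min at room temperature. Compounds were pinned during FDSS kinetic reading; agonist 54-4 at EC80 (4 uM final) then added.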
D3 antag – D3 dopamine receptor (human) antagonism; AID 652054; D3R cells, DiscoveRx beta-arrestin luminescence, antagonist mode; active compounds read low; P35462; max response, negative = inhibition, %; 360,000 tested, 2.5% active; in the data active means max response below about -50%; inconclusive means no clear call, values can overlap the other calls; further: on the % scale 0 is the no-effect control and ±100 the full control effect
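Cells expressing the human receptor were seeded at 1500 cells/well, incubated overnight at 37 degrees C in 5% CO2, then exposed to library compounds with dopamine controls for 90 minutes at 37 degrees C before luminescent detection.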
TRPML1 ag – human mucolipin-1 channel agonism; 410,000 tested, 0.12% active; activation, % (no concentration beside the values); Q9GZU1; TRPML1-expressing cells, Ca2+ dye fluorescence, FDSS; in the data active means activation above about 50%; inconclusive means mostly about 30% to 49%; further: 0% is about no effect
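Tet-induced TRPML1-DL cells, 1,500 per well, cultured overnight, were loaded with a no-wash Ca2+ dye for 45–90 min. Calcium fluorescence was recorded on the FDSS for 110 s after compound addition, before the EC80 agonist (4 uM 54-4) was added.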
Numbers without * were called inactive; ? = inconclusive; . = no result given. Compounds with a hit are over-represented: about 2.9% of the library has one in this group of screens.

SMILES | D3 ag | TRPML1 blocker | D3 antag | TRPML1 ag
CC(=O)Nc1ccc(NC(=O)c2cc(-c3ccc(F)cc3C)n[nH]2)cc1 | -7 | . | ? | 0
Cn1c2ccccc2c(=O)c2cc(C#Cc3ccc(N)cc3)ccc21 | 59* | -11 | 65 | -1
Cc1nn(CC(=O)Nc2ccncc2)c(C)c1[N+](=O)[O-] | -8 | 15 | ? | -1
Cc1cccc(N2CCN(C(=O)c3cn(CC(C)C)c(=O)c4c3c3ccccc3n4C)CC2)c1C | 30* | 31 | . | 2
S=c1[nH]nc(-c2cccnc2)n1/N=C/c1cccs1 | 3 | 20 | -111* | 0
CCN1CCN(CCOc2cccc(Cl)c2Cl)CC1 | 67* | -7 | ? | 0
COc1cc(OC)cc(C(=O)N2CC(=O)Nc3ccc(Cl)cc3C2c2ccccc2)c1 (stereo not given) | 4 | -2 | . | -1
CSc1ccc(S(=O)(=O)Nc2c(C)cccc2C)cc1 | -9 | 11 | -166* | 1
COc1ccc2c(c1)C1(Nc3ccccc3-c3nc4ccccc4n31)C(=O)N2 (stereo not given) | 0 | 9 | -59* | 0
O=Nc1nc2ncccn2c1-c1ccccc1 | -14 | 41 | -57* | 0
CCC(Oc1ccc(F)cc1)C(=O)Nc1nc(-c2ccc(F)cc2)ns1 (stereo not given) | -5 | -8 | . | 2
O=C1C=C(c2ccc(CO)cc2)C[C@@H](c2ccc3c(c2)OCO3)C1 | -27 | -14 | -51* | -1
CCOC(=O)C(=CNc1ccc(C)cc1C)C(=O)OCC | 15 | 0 | 89 | 4
CNc1nc(-c2ccccc2)nnc1C(F)(F)F | 4 | -15 | 0 | -1
CSC1=NSC2=NC(=O)/C(=C\c3coc4ccccc4c3=O)C(=N)N12 | 1 | -10 | 4 | 76*
N#Cc1c(Nc2ccccc2Cl)s[nH]c1=O | -3 | -1 | -65* | 0
O=C(Nc1ccccc1)c1ccc(-n2nncc2-c2ccccc2)cc1 | . | . | . | 0
COc1cccc(CN2CCCC(C(=O)c3ccc4c(c3)OCO4)C2)c1OC (stereo not given) | -10 | -5 | -15 | 0
CCCCNC(=O)C[C@@H]1C[C@@]2(C(=O)OCC)CCCC=C2N(Cc2ccc3c(c2)OCO3)C1=O | 4 | . | 15 | -1
O=C(Nc1ccc2c(c1)CCCN2C(=O)c1cccs1)c1cccc(C(F)(F)F)c1 | -3 | 4 | . | 1
COc1cccc(CNS(=O)(=O)c2ccc(N3CCCCS3(=O)=O)cc2)c1 | -7 | 13 | . | 0
Cn1c(SCC(=O)NCC2CCCO2)nc2c([nH]c3ccccc32)c1=O (stereo not given) | -10 | 20 | -14 | 0
O=C(NC1CCN(Cc2ccccc2)CC1)c1ccccc1Cl | -6 | 3 | ? | 0
Cc1ccc(C(C)(C)C)c(OCCOCCN2CCCC2)c1 | -30 | 29 | -54* | 0
Cc1ccccc1NC(=O)Nc1nnc(N(C)Cc2ccccc2)s1 | -9 | 20 | . | 1
SMILES | D3 ag | TRPML1 blocker | D3 antag | TRPML1 ag
CC(=O)c1cc2cccc(OC3(C)CCN(Cc4ccc(-c5ccccn5)cc4)C3)c2o1 (stereo not given) | -10 | . | -53* | 0
CCC1CCc2sc(C(=O)O)cc2C1 (stereo not given) | 0 | -4 | 24 | 0
CCN(CC)CCN(Cc1cc2cc3c(cc2[nH]c1=O)OCO3)C(=S)NCCCOC | -6 | -3 | -52* | -1
Cc1ccc(NC(=S)NNC(=O)c2c(Cl)c(C)nn2C)cc1 | -14 | 24 | -19 | -1
COc1cc2ncc3c(-c4ccccc4)nn(CC(=O)NC4CCCCC4)c3c2cc1OC | -10 | -2 | . | 1
OCCN1CCN(c2nc(NCc3ccco3)c3ccccc3n2)CC1 | -20 | 22 | -82* | 1
CCOc1cc(CN2CCN(c3cccc(C(F)(F)F)c3)CC2)ccc1OC | -23 | 16 | -89* | 2
Cn1cc(CN2CCc3ccccc3C2)c2ccccc21 | -28 | -7 | -95* | 0
COC(=O)C1CCN(CCCOc2ccc(CN3CCN(c4ccc([N+](=O)[O-])cc4)CC3)cc2)CC1 | 32* | -14 | ? | 0
CCC(c1nc2ccccc2[nH]1)N(CCCn1ccnc1)C(=O)c1ccc(C(F)(F)F)cc1 (stereo not given) | 2 | . | 12 | -1
Cc1ccc(F)c(C2C3C=CCCC3(C)C(=O)N2Cc2ccccc2)c1 (stereo not given) | . | 3 | . | 0
COC(=O)c1ccc(OCCCCN(C)Cc2ccccc2)cc1 | -28 | -1 | -29 | 1

High-throughput results from PubChem BioAssay.
